Shiga inhibitor: blocks Shiga toxin action in Vero cells | inhibition, % at 38.7 µM | 290,000 compounds, 9.2% hits | Vero cells, Shiga toxin protein synthesis inhibition reporter | AID 2315; in the data active = inhibition mostly above about 28%, no sharp cut-off; inactive = mostly below about 43%; note: 0% is about no effect
NS1 function inh: inhibitors of influenza NS1 protein function. Potency, µM (top dose mostly 46.1 µM), without a hit: at the highest dose activity, positive = more growth. 270,000 compounds, 0.4% hits; calls by dose curve; note: potency is the fitted concentration of half-maximal effect; actives are rising curves; nearly all actives have a fitted effect of over 50% in size
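A cell-based growth assay was used: compounds that relieve NS1-induced slow growth of budding yeast raise OD600. Assay medium was yeast nitrogen base with ammonium sulphate and -URA supplement, pH 6.0, with 2% galactose.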
SARS PLpro yeast-1: blocks SARS-CoV papain-like protease in a yeast assay; S. cerevisiae expressing SARS-CoV PLpro, growth rescue; Potency, µM (series often up to 32.9 µM), for the others: at the top dose activity, positive = growth rescue, actives largely listed as activators; 330,000 compounds, 0.19% hits; calls by dose curve; note: potency is the fitted concentration of half-maximal effect; 0% is about no effect; nearly all actives have a fitted effect of over 55% in size
Pf growth 96h: inhibits malaria parasite growth, 96 h; P. falciparum luciferase reporter growth, 96 h; Potency, µM (doses to about 28.7 µM), without a hit: top-dose activity change, negative = inhibition, hits mostly inhibitors; 320,000 compounds, 6.9% hits; note: potency is the fitted concentration of half-maximal effect; % is set by controls: 0 for no effect and ±100 for the full control effect
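Readout is luminescence from an integrated firefly luciferase in P. falciparum. Red cells, 2% hematocrit and 0.05% parasitemia final, were cultured with compound through two parasite generations (96 hours) at 37 C, 5% CO2.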
Cycloheximide cs: affects cycloheximide protein synthesis inhibition readout, counter-screen; max response, %; cell reporter, cycloheximide protein synthesis inhibition counterscreen; 300,000 compounds, 12% hits; in the data active = max response mostly above about 13%, no sharp cut-off; inactive = mostly below about 14%; note: read at 38.3 µM for the half of the compounds with a filed dose; 0% is about no effect
Pf growth 48h: inhibits P. falciparum growth in the first generation, 48 h | Potency, µM (series often up to 28.7 µM), for inactives: top-dose activity change, negative = inhibition, actives largely listed as inhibitors | 310,000 compounds, 5.9% hits | P. falciparum luciferase growth in erythrocytes, 48 h; note: potency is the fitted concentration of half-maximal effect; % is set by controls: 0 for no effect and ±100 for the full control effect
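Here the parasites carry a stable luciferase gene and grow inside erythrocytes in Albumax-based RPMI medium with compound for one erythrocytic cycle. Activity is scored as loss of luminescent signal.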
SARS PLpro yeast-2: Inhibits SARS-CoV PLP in yeast, hit validation. shares compounds with SARS PLpro yeast-1. yeast expressing SARS-CoV PLpro, growth phenotype rescue. calls only. 1,000 compounds, 19% hits; call rule not given here
An asterisk follows results filed as active; i = inactive; ? = inconclusive; / = not tested or not shown; + = active, no number; [ ] = another dose, or the depositor's remark. Rows were chosen to be rich in hits. Some 21% of all compounds tested hit in one or more screens of this group. Unless noted, calls come from the whole dose curve; as a rule, active = well fitted inhibition curve with a large enough effect; inconclusive = small, poorly fitted or top-dose-only effect, or another doubt; inactive = no such curve, though single readings can be large or run the other way.

SMILES | Shiga inhibitor | NS1 function inh | SARS PLpro yeast-1 | Pf growth 96h | Cycloheximide cs | Pf growth 48h | SARS PLpro yeast-2
CC(=O)NC(=S)Nc1cccc2ccc(C)nc12 | -3 | 0% | 8% | ? | -3 | 4% | /
O=C(COC(=O)c1ccc(S(=O)(=O)N2CCCCCC2)cc1)NCc1ccc(F)cc1 | / | / | ? | 47% | / | ? | +
Cc1ccc(Cn2nnc3c(=O)[nH]c(C4CCN(S(=O)(=O)c5ccccc5)CC4)nc32)cc1 | -22 | ? | 2% | 30% | -4 | 13% | /
CN1CCN(C(=S)c2ccc(OCC(=O)Nc3cccc(C(F)(F)F)c3)cc2)CC1 | 0 | -1% | 23% | 134% | -4 | -25% | /
C#CC[N+](C)(C)CCCCCCCCCC | -14 | -1% | 3.2µM* | ? | -5 | 0.93µM* | i
CCNc1nc(NCC)nc(N/N=C/c2ccc(O)c(O)c2)n1 | -14 | -8% | 11µM* | ? | 2 | -177% | i
CN1C(=O)/C(=C2/C=CC=CN2C)OC1=S | 28 | -109% | ? | 15% | 15 | -2% | ?
COc1ccc(Cl)cc1S(=O)(=O)Nc1ncn[nH]1 | -7 | -2% | 0% | 6% | -4 | 24% | /
O=C(Nc1ccc(Br)cc1)c1cccn1-c1ncc(C(F)(F)F)cc1Cl | 21 | -40% | ? | ? | 12 | ? | i
COc1cc(NC(=O)c2cccc([N+](=O)[O-])c2C)ccc1NC(=O)c1ccco1 | 72* | 19% | 2.8µM* | 0% | 19* | 24% | i
COc1ccc(N2C(=O)CSC2c2ccncc2)cc1 (stereo not drawn) | -5 | -3% | 4% | ? | -2 | 3% | /
O=C(Cn1nc(Cl)nc1Cl)c1ccc2c(c1)OCCO2 | -7 | -144% | 11µM* | -21%[5.75 µM] | -2 | 13% | ?
Cc1cc(C)c2c(NC(=O)CCl)nn(C)c2n1 | 26 | / | 11µM* | 1.9µM* | 26 | 3.7µM* | +
COc1ccc2c(c1)c(C(C)=O)c(C)n2CCc1ccccc1 | -4 | -3% | 0% | -8% | -6 | -7% | /
N#Cc1ccc(C(=O)N2CCN(S(=O)(=O)c3ccc(Cl)s3)CC2)cc1 | / | / | -1% | 10% | / | ? | /
N#CC1C(=O)NC(N2CCN(c3ccccc3)CC2)=NC12CCCCC2 (stereo not drawn) | -7 | ? | 16µM* | 0%[5.75 µM] | -2 | -17% | i
COc1ccc(C(Nc2ccccn2)c2oc(CO)cc(=O)c2O)cc1 (stereo not drawn) | -14 | 2% | 11µM* | -5% | -2 | 7% | i
O=C(CC(NC(=O)c1ccccc1)c1ccccc1)Nc1cccc2ccccc12 (stereo not drawn) | -10 | 10% | ? | 28% | -2 | ? | i
Cc1ccc(S(=O)(=O)N2[C@@H](c3cccc(Cl)c3)C(C(=O)O)=CC[C@H]2c2cccs2)cc1 | / | / | 3% | 36% | / | 7% | /
CC(C)c1ccccc1NC(=O)C1C2C=CC(C2)C1C(=O)O (stereo not drawn) | -3 | -2% | 3% | ? | -1 | 19% | /
COC(C(=O)Nc1ccc(F)cc1)c1ccccc1 (stereo not drawn) | -1 | 5% | 16µM* | 8% | -3 | -2% | i
O=C(CN(C(=O)CCC(=O)Nc1ccccn1)c1ccc(F)cc1)NCc1ccco1 | 28 | ? | 1% | ? | -1 | -3% | /
COC(=O)Nc1nc2c(C)cccc2s1 | 31 | -18% | 2% | / | 26 | 66% | /
COC(=O)C1(S(=O)(=O)c2cc(Br)cc3c2N(C(C)=O)CC3)CC1 | -12 | 2% | ? | 77% | -1 | 9.3µM* | i
Cc1nnc2c(NCCc3ccccc3)nc3ccccc3n12 | -9 | -2% | 0% | ? | -6 | 13% | /
SMILES | Shiga inhibitor | NS1 function inh | SARS PLpro yeast-1 | Pf growth 96h | Cycloheximide cs | Pf growth 48h | SARS PLpro yeast-2
OC[C@H]1O[C@H](OC[C@H]2O[C@H](OC[C@H]3O[C@H](O[C@]4(CO)O[C@H](CO)[C@@H](O)[C@@H]4O)[C@H](O)[C@@H](O)[C@@H]3O)[C@H](O)[C@@H](O)[C@H]2O)[C@H](O)[C@@H](O)[C@H]1O | / | / | / | 8% | / | 0% | /
CC(=O)Oc1ccc(C(=O)[C@H]2[C@H]3C(=O)N(c4ccc5ccccc5c4)C(=O)[C@H]3[C@@H]3C=CC=NN32)cc1 | 41 | 21% | 3.2µM* | 219% | 37* | 26% | i
COC(=O)c1cc(NC(=O)C2CC(=O)NC(=NCc3ccc(OC)cc3)S2)cc(C(=O)OC)c1 (stereo not drawn) | -7 | 5% | 0% | 41% | 1 | 7% | /
O=C(Nc1ccc(F)cc1)c1ccccc1 | 103* | -12% | ? | 112% | 44* | / | i
NCCc1ccn[nH]1 | / | / | / | -3% | / | -1% | /
Cn1c(=O)c2c(nc(SCc3nc(N)nc(N4CCCCC4)n3)n2C)n(C)c1=O | -18 | 11% | ? | ? | -6 | -6% | i
C=CCn1c(SCc2nc3ccccc3[nH]2)nnc1-c1cccc(OC)c1 | -15 | -5% | 0% | ? | 0 | ? | /
COc1cc(C(=O)NC(=S)Nc2ccc(Cl)cn2)cc(OC)c1OC | 1 | 8% | -3% | 0% | 1 | 23% | /
Cc1cc(C)n(-c2nc(NCC(C)O)c3c4c(sc3n2)COC(C)(C)C4)n1 (stereo not drawn) | -5 | -9% | 0% | ? | -3 | ? | /
C/C(NC(=O)c1cccc(F)c1)=C1/C(=O)C[C@@H]2[C@H]1C2(C)C | 22 | -17% | 0% | 43% | 23 | / | /
O=S(=O)(c1ccc(NC(=S)N/N=C/c2ccc(Oc3ccccc3)cc2)cc1)N1CCOCC1 | 13 | 15% | 1% | 3% | 6 | 18% | /
CC/C(=N\NC(=O)c1nnn(-c2nonc2N)c1-c1cccc(OC)c1)c1ccc(C)cc1 | 14 | 5% | 6% | ? | -2 | -11% | /
COC(=O)c1sc(=S)sc1C(=O)OC | -7 | -12% | 6.3µM* | ? | -3 | -8% | ?
Cc1ccc(NS(=O)(=O)c2ccc(Br)s2)cc1S(=O)(=O)N1CCOCC1 | 13 | 1% | 1% | 42% | 5 | -16% | /
CCOC(=O)N1CCN(CCC(=O)Nc2ccccc2OC)CC1 | -1 | 5% | ? | 13µM* | 1 | 14% | i

Bioassay records as filed in PubChem.
